Measurements as given in PubChem BioAssay AID1159580 (chemical genetic matrix, 2015).
About 2,000 (36%) of roughly 5,500 compounds were called active. Inconclusive results (about 18%) are left out. No stated cut-off is given here; in the data, active means normalized growth mostly below about 0.91 (no sharp cut-off); inconclusive means no clear call, values can overlap the other calls; inactive means mostly above about 0.92. This is one part of the list.

Experiment: chemical genetic growth profiling, strain panel (AID 1159580);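 further: tested at 20 µM; growth read once vehicle control cultures reached saturation at 30 °C; 1 = growth at the plate median or of vehicle wells; lower values mean less growth of the strain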
Settings: S. cerevisiae deletion strains, growth OD
[1] = locus YAL040C, strain CLN3, hits give low values
[2] = locus YCL061C, strain MRC1 (second series), hits give low values
[3] = locus YDR150W, strain NUM1, hits give low values
[4] = locus YDR363W, strain ESC2, hits give low values
[5] = locus YER002W, strain NOP16, hits give low values
[6] = locus YMR307W, strain GAS1, hits give low values
[7] = locus YNL175C, strain NOP13, hits give low values
[8] = locus YNL197C, strain WHI3, hits give low values
[9] = locus YNL224C, strain SQS1, hits give low values
[10] = locus YOR083W, strain WHI5 (second series), hits give low values
[11] = locus YPL055C, strain LGE1, hits give low values

Measured: normalized growth

COC(=O)[C@@H](N)Cc1ccc(O)c(O)c1
inactive: [1] 1.03 | [2] 0.971 | [3] 0.958 | [4] 1 | [5] 1 | [6] 0.995 | [7] 1 | [8] 0.984 | [9] 1 | [10] 0.993 | [11] 0.971 | locus YPL241C, strain CIN2, hits give low values 1.01

N[C@H](CO)C(=O)O
inactive: locus YAL013W, strain DEP1, hits give low values 1.03 | [1] 1.01 | [2] 1 | [3] 1 | [4] 1.03 | [5] 0.986 | locus YJR075W, strain HOC1, hits give low values 1.01 | [6] 1 | locus YNL128W, strain TEP1, hits give low values 0.999 | [7] 0.995 | [8] 0.999 | [9] 0.997 | locus YNL322C, strain KRE1, hits give low values 1 | [10] 0.996 | [11] 1.02
